ChEMBL document CHEMBL1157539, “Thousands of chemical starting points for antimalarial lead identification” (Nature, 2010)

How the values were obtained:
Type in all cases: functional
[1] = system: Plasmodium falciparum; assay: GSK_TCMDC: Inhibition of Plasmodium falciparum 3D7 in whole red blood cells, using parasite LDH activity as an index of growth. Test compounds present at 2uM
[2] = system: Plasmodium falciparum; assay: GSK_TCMDC: Inhibition of Plasmodium falciparum Dd2 in whole red blood cells, using parasite LDH activity as an index of growth. Test compounds present at 2uM
[3] = system: HepG2; assay: GSK_TCMDC: Percent inhibition of human HepG2 cell line. Test compounds present at 10uM.

Compound: COC(=O)CCCCCOc1cc(Cc2cnc(N)nc2N)cc(OC)c1OC
- Inhibition [1]: 90%
- Inhibition [2]: 0%
- Inhibition [3]: 0%

Compound: CN(C)CCC1CCN(CCS(=O)(=O)c2cccc(Nc3ccc(-c4ccsc4)cn3)c2)CC1
- Inhibition [1]: 97%
- Inhibition [2]: 6%
- Inhibition [3]: 49%

Compound: COc1cc2nc(N3CCC(C(N)=O)CC3)nc(NCc3ccccc3)c2cc1OC
- Inhibition [1]: 100%
- Inhibition [2]: 23%
- Inhibition [3]: 23%

Compound: CCNc1cc(C)nc(Nc2ccc(NS(=O)(=O)c3cc(OC)ccc3OC)cc2)n1
- Inhibition [1]: 100%
- Inhibition [2]: 36%
- Inhibition [3]: 56%

Compound: COc1cc(C(=O)N2C(c3nccs3)C(C(=O)N(OC)C(C)c3ccccc3)CC2(CC(C)C)C(=O)OC(C)(C)C)ccc1C(C)(C)C (centres undefined)
- Inhibition [1]: 92%
- Inhibition [2]: 92%
- Inhibition [3]: 12%

Compound: CC(CN1CCN(C)CC1)C(=O)Nc1ccc(-c2cccc(-c3nc4cc(F)ccc4[nH]3)c2)cc1 (centres undefined)
- Inhibition [1]: 100%
- Inhibition [2]: 99%
- Inhibition [3]: 8%

Compound: Cc1ccc(S(=O)(=O)O)cc1.N=C(N)NCCCC(=O)NCC(N)=O
- Inhibition [1]: 100%
- Inhibition [2]: 0%
- Inhibition [3]: 20%

Compound: COc1ccc2nccc([C@@H](O)CN3CCC(NC(=O)c4ccc5cc[nH]c5c4)CC3)c2c1.CS(=O)(=O)O
- Inhibition [1]: 91%
- Inhibition [2]: 23%
- Inhibition [3]: 21%

Compound: CN1CCC(Oc2ccc(Nc3nccc(NCC(O)c4ccccc4)n3)cc2Cl)CC1 (centres undefined)
- Inhibition [1]: 100%
- Inhibition [2]: 99%
- Inhibition [3]: 46%

Compound: CC(C)NC(=N)NN=Cc1ccc(Cl)c(Cl)c1
- Inhibition [1]: 100%
- Inhibition [2]: 12%
- Inhibition [3]: 0%

Compound: COc1ccc(-n2c(=O)c3c(n4c(SC(C)C)nnc24)-c2ccccc2CC32CCCCC2)cc1
- Inhibition [1]: 99%
- Inhibition [2]: 15%
- Inhibition [3]: 0%

Compound: Cc1ccc(NC(=O)c2cccc(CN3CCCN(Cc4cccc(O)c4)CC3)c2)cc1.O=C(O)C(F)(F)F
- Inhibition [1]: 82%
- Inhibition [2]: 3%
- Inhibition [3]: 22%

Compound: COc1cc(OC)c(OC)cc1CN1CCC2(CC1)CN(Cc1ccc(Cl)c(Cl)c1)C(=O)O2
- Inhibition [1]: 90%
- Inhibition [2]: 94%
- Inhibition [3]: 8%

Compound: O=C(O)C(F)(F)F.c1cc(CNCC2CCCO2)cc(-c2cccc(-c3nc4ccccc4[nH]3)c2)c1 (centres undefined)
- Inhibition [1]: 100%
- Inhibition [2]: 7%
- Inhibition [3]: 15%

Compound: Oc1cccc(-c2nc3cc(C4=NC5CCCCC5N4)ccc3[nH]2)c1 (centres undefined)
- Inhibition [1]: 94%
- Inhibition [2]: 99%
- Inhibition [3]: 3%

Compound: CC=Cc1cc(Cc2c[nH]c(=N)[nH]c2=N)cc(CCC)c1OC
- Inhibition [1]: 97%
- Inhibition [2]: 1%
- Inhibition [3]: 16%

Compound: CCNc1cc(C(=O)N[C@@H](Cc2ccccc2)[C@H](O)CN[C@H](C)C(C)(C)C)cc(N2CCCCS2(=O)=O)c1.Cl
- Inhibition [1]: 95%
- Inhibition [2]: 41%
- Inhibition [3]: 4%

Compound: C=CCc1cc(Cc2cnc(N)nc2N)c2ccc(C)nc2c1OC
- Inhibition [1]: 96%
- Inhibition [2]: 0%
- Inhibition [3]: 11%

Compound: Cl.N=c1n(CCN2CCCCC2)c2ccccc2n1CC(O)c1ccc(Cl)c(Cl)c1 (centres undefined)
- Inhibition [1]: 97%
- Inhibition [2]: 97%
- Inhibition [3]: 50%

Compound: CCOC(=O)c1cnc2cc(N3CCCC3)c(Cl)cc2c1OCC
- Inhibition [1]: 97%
- Inhibition [2]: 97%
- Inhibition [3]: 0%

Compound: COc1cc(F)c2ncc(Cl)c(CCN3CCC(NCc4ccc5c(c4)NC(=O)CO5)CC3)c2c1.Cl
- Inhibition [1]: 95%
- Inhibition [2]: 79%
- Inhibition [3]: 32%

Compound: CC1CN(c2cnn(C/C=C/c3ccc(NC(=O)c4ccc([N+](=O)[O-])cc4)cc3)c(=O)c2Cl)CC(C)N1.O=C(O)C(F)(F)F (centres undefined)
- Inhibition [1]: 96%
- Inhibition [2]: 38%
- Inhibition [3]: 22%

Compound: N#Cc1cncc(-c2nc3c(N4CCC(N5CCCC5)CC4)cccc3n2CCNCc2ccccc2)c1.O=C(O)C(F)(F)F
- Inhibition [1]: 100%
- Inhibition [2]: 58%
- Inhibition [3]: 3%

Compound: CN1CCC(Oc2cc(CN3CC[C@H](NC(=O)c4ccc(Cl)c(Cl)c4)C3)ccc2I)C1.O=C(O)C(F)(F)F (some centres undefined)
- Inhibition [1]: 97%
- Inhibition [2]: 24%
- Inhibition [3]: 68%

Compound: O=C(O)C(F)(F)F.O=C(O)Cc1ccc(-c2c[nH]c3ncc(-c4cccc5ncccc45)cc23)cc1
- Inhibition [1]: 95%
- Inhibition [2]: 0%
- Inhibition [3]: 7%

Compound: CCNc1cc(C(=O)N[C@@H](Cc2ccoc2)[C@H](O)CNC(C)CCCC(C)C)cc(N2CCCCS2(=O)=O)c1.Cl (some centres undefined)
- Inhibition [1]: 99%
- Inhibition [2]: 68%
- Inhibition [3]: 0%

Compound: Fc1ccc(OC2CN(c3nccc(NCc4ccccc4Cl)n3)C2)cc1
- Inhibition [1]: 98%
- Inhibition [2]: 99%
- Inhibition [3]: 0%

Compound: O=C(NCCCCN1CCN(c2ccc3c(c2)CCC3)CC1)c1ccc(NC(=O)c2ccc(Cl)cc2)cc1
- Inhibition [1]: 98%
- Inhibition [2]: 35%
- Inhibition [3]: 38%
